# Calb FLC: affects C. albicans growth with fluconazole; hit rate 0.57% among 300,000; growth inhibition, % (no concentration beside the values); AID 1979; C. albicans CaCi-2 (fluconazole-resistant clinical isolate) + fluconazole, Alamar Blue growth, 48 h;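 active means growth inhibition above about 58% in most replicates, limit read from the data, passing the limit was not always enough; inconclusive means exactly half the replicates above a set limit; inactive means most replicates below a set limit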;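 further: all wells also contain fluconazole at 8 µg/ml as a sub-toxic cotreatment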
# Shn3 3UTR inh: reduces Shn3 3'UTR luciferase signal in osteoblasts | Clone20 osteoblast Shn3 3'UTR firefly luciferase, 24 h | inhibition, % at 12.5 µM | hit rate 0.52% among 360,000 | AID 588674;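 active means mean inhibition of at least 75% with every replicate also reaching 75%; inconclusive means mean inhibition at least 75% but some replicate below; inactive means mean inhibition below 75%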
# Jurkat NFkB inh: inhibitors of the PMA/ionomycin-induced NF-kB reporter in Jurkat cells | hit rate 0.53% among 330,000 | inhibition, % at 4 µM | PMA/ionomycin-induced NF-kB luciferase reporter, luminescence; in the data active means inhibition above about 50%
# Beta apoptosis: blocks beta cell apoptosis. hit rate 0.8% among 300,000. protection from apoptosis, % (no concentration beside the values). INS-1E cytokine-induced death, ATP luminescence, 48 h; percent of positive-control rescue, neutral wells zero;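 active means Every replicate reaches about 75%, or at least half do and their mean reaches it too, limit read from the data; inconclusive means At least half of replicates reach the limit but their mean does not; inactive means Under half of replicates reach the limit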;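 further: higher means more ATP so stronger rescue from cytokine killing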
# 697 NFkB inh: lowers PMA/ionomycin-induced NF-kB signal in 697 B cells; hit rate 0.33% among 330,000; 697 B-cell NF-kB luciferase reporter, 16 h; inhibition, % at 4 µM; AID 435022; in the data active means inhibition above about 35%
# Numbers stand for hits; i = inactive; ? = inconclusive; nt = not tested or not shown. Rows were chosen to be rich in hits. Some 2% of all compounds tested hit in one or more screens of this group.
SMILES,Calb FLC,Shn3 3UTR inh,Jurkat NFkB inh,Beta apoptosis,697 NFkB inh
Cc1ccc(CNC(=O)C2(C)CCN2C(=O)Cc2ccc(-c3ccccc3)cc2)cc1 (configuration not stated),nt,i,nt,nt,nt
COc1ccc(C(=O)N/N=C/c2sc3ccccc3c2O)cc1,i,i,nt,96,nt
COc1ccc(-n2cccc2/C=C2\C(=N)N3N=C(c4ccco4)SC3=NC2=O)cc1,i,i,i,i,i
Cc1sc2ncnc(N3CCN(S(=O)(=O)c4ccc(C(C)(C)C)cc4)CC3)c2c1C,nt,i,i,124,i
O=C(Nc1sc2c(c1C(=O)c1ccc(Cl)cc1)CCCC2)c1cccnc1,84,i,i,i,i
Cc1ccc(NN2C(=O)C=C(c3ccc(Cl)cc3)C2=O)cc1,i,99,i,i,i
CN(Cc1ccccc1)S(=O)(=O)c1ccc(C(=O)Nc2nnc(C3CC3)o2)cc1,85,i,i,i,i
COc1ccc(C)cc1Nc1n[n+](-c2ccccc2)c(-c2ccc(N(C)C)cc2)s1,105,i,i,99,i
O=C(COC(=O)C1CC(=O)N(Cc2ccco2)C1)Nc1nc(-c2ccc(F)cc2)cs1 (configuration not stated),nt,i,i,i,i
COc1cc(CN2CCc3ccccc3C2)ccc1O,i,95,i,142,i
OCc1ccc(O)c2ncccc12,107,i,i,107,i
O=S(=O)(/C(=C\c1ccc(C(F)(F)F)cc1)c1nc2ccccc2[nH]1)c1ccccc1,nt,93,nt,nt,nt
O=C1NC2(CCC3(CC2)OCCO3)NN1c1ccccc1,120,i,i,i,i
Cc1ccc(-c2csc(N3CCC(NS(=O)(=O)c4ccc5c(c4)OCCO5)CC3)n2)cc1,i,i,i,97,i
CCCCCCc1ccc(N2C[C@H](CCCCC)[C@@H](CC(=O)NCc3ccc(OC)cc3)C2=O)cc1,i,i,i,i,i
CCCOC(=O)C1=C(C)NC(=O)NC1c1cc2c(cc1Br)OCO2 (configuration not stated),i,i,i,i,i
Brc1cc2c(cc1/C=N/Nc1nc3ccccc3s1)OCO2,i,i,i,i,i
Cc1cc(C(C)(C)C)cc(C)c1Cn1c2[n+](c3ccc(C(F)(F)F)cc31)CCCCC2,i,i,i,86,i
CC(=O)OCC1O[C@@H](O[C@@H]2C[C@H]3C(C)(C)[C@H](OC(C)=O)CC[C@]3(C)[C@H]3CC[C@]45C[C@]4(CC[C@H]5[C@@H](C)C[C@@H](O)[C@H](O)C(C)(C)O)[C@@]32C)[C@H](O)[C@@H](O)[C@@H]1O (some centres not stated),i,nt,i,111,i
CCCCCCN1C[C@H](n2cc(-c3ccc(F)cc3)nn2)[C@@H](O)C[C@@H]1c1ccc(Cl)cc1,nt,95,nt,nt,nt
CCCOc1ccc(C(=O)C(CN2CCOCC2)c2ccccc2)cc1 (configuration not stated),i,i,i,79,i
O=c1[nH]nnc2c1ncn2C1OC(CO)C(O)C1O (configuration not stated),nt,i,nt,nt,nt
O=C(Nc1nc2c(Cl)cccc2s1)c1ccc(Br)o1,54.1,i,i,i,i
CCOC(=O)CC(NC(=O)c1cc2cccc(OC)c2oc1=O)c1ccc(OC)cc1 (configuration not stated),i,i,i,i,i
CN(C)c1nc(Cl)nc(N(C#N)CCOc2ccccc2)n1,113,i,i,i,i
SMILES,Calb FLC,Shn3 3UTR inh,Jurkat NFkB inh,Beta apoptosis,697 NFkB inh
O=C(NCc1ccco1)c1ccccc1NS(=O)(=O)c1ccc(Br)s1,108,i,i,i,i
CC(=NNC(=O)c1ccncc1)c1cccc(Br)c1,nt,i,nt,nt,nt
CC(C)(C)c1ccc(Nc2n[nH]c3ccccc23)cc1,nt,i,nt,nt,nt
C[C@@H]1C[C@H]2[C@@H]3C[C@H](F)C4=CC(=O)C=C[C@]4(C)[C@@]3(Cl)[C@@H](O)C[C@]2(C)[C@H]1C(=O)COC(=O)C(C)(C)C,nt,i,i,i,i
Cc1ccc(S(=O)(=O)N2CCN(C(=O)C3CCN(c4ncnc5sc(C)c(C)c45)CC3)CC2)c(C)c1,nt,92,nt,nt,nt
CCCOc1ccc(C(=O)C(c2ccccc2)N2CCOCC2)cc1 (configuration not stated),i,i,i,i,i
CC[n+]1c(/C=C/Nc2ccccc2)sc2ccccc21,i,92,i,i,i
Fc1ccc2nc(Nc3nc4c(F)cccc4s3)sc2c1,i,i,i,i,i
O=C(CCCSc1ccc(Cl)cc1)Nc1ccccc1O,i,i,i,i,i
Oc1ccc(CN2CCCCC2)c2cccnc12,103,i,i,i,i
O=C(NNc1cccc(Cl)c1)c1cccnc1Cl,33,i,i,i,i
C[n+]1c2n(c3ccccc31)N=C(c1ccc(-c3ccccc3)cc1)CS2,102.8,i,i,108.2,i
COc1cccc(-c2nnc(NC(=O)c3ccc4ncsc4c3)o2)c1,107,i,i,i,i
COc1cc(C(=O)OCC(=O)NC2CCCCC2)cc2c1OCCO2,nt,i,i,i,i
COC(=O)c1c(NC(=O)C2c3ccccc3Oc3ccccc32)sc(C)c1C,i,i,i,i,i
COC(=O)/C=C/S(=O)(=O)c1ccc(NC(C)=O)cc1,i,93.3,i,i,i
CC(=O)CCC(=O)N1CCC(n2nccc2NC(=O)c2ccccc2C)CC1,i,i,i,i,i
CN(C)c1ccc(NC(=O)C2C3C=CC(C3)C2C(=O)O)cc1 (configuration not stated),92,i,i,i,i
COc1cc(C(=O)NCc2ccc3c(c2)OCO3)c([N+](=O)[O-])cc1OC,i,i,i,i,i
CSc1ccccc1NC(=O)c1ccc(N2CC3CC(C2)c2cccc(=O)n2C3)c(NC(=O)c2cccnc2)c1 (configuration not stated),i,i,i,i,i
CC(C)C(=O)N1CCN(c2ccccc2NC(=S)NC(=O)c2cccs2)CC1,i,i,i,i,i
CCOCCCNC(=O)c1cc2c(s1)-c1ccccc1SC2,i,i,i,i,i
Cc1csc2ncnc(N3CCN(C(=S)Nc4ccc(F)cc4F)CC3)c12,i,i,i,i,i
c1ccc(Nc2nc(N3CCOCC3)nc(N3CCOCC3)n2)cc1,i,i,i,i,i
N=C(N)c1ccc(/C=C/c2ccc(C(=N)N)cc2O)cc1,95,i,i,i,i
SMILES,Calb FLC,Shn3 3UTR inh,Jurkat NFkB inh,Beta apoptosis,697 NFkB inh
Cc1ccc(S(=O)(=O)Nc2cc(Cl)c(O)c3ncccc23)cc1,i,i,i,110,i
Cc1cccc(N2CC(C(=O)Nc3nccs3)CC2=O)c1C (configuration not stated),i,i,i,nt,i
Cc1sc2ncnc(NCC(C)(C)N3CCOCC3)c2c1C,?,i,i,85,i
CCCC[C@@H]1C=C(C(=O)O)[C@H](c2ccc(Br)cc2)N1S(=O)(=O)c1ccc(C)cc1,nt,i,i,nt,i
COc1ccc(-c2noc(CN(C)C(=O)c3ccoc3C)n2)cc1,i,i,i,i,i
Cc1ccc(NC(=O)Cn2c(O)c(N=NC(=O)c3ccncc3)c3ccccc32)cc1,i,i,i,i,i
COc1cc(/C=N/n2c(COc3ccccc3)n[nH]c2=S)cc(Br)c1O,i,i,i,i,i
C=C[C@@H]1c2cc(C)ccc2N(S(=O)(=O)c2ccc(C)cc2)[C@H](c2ccccc2C(F)(F)F)C1(C#N)C#N,nt,i,i,i,i
CC1=C(CC(=O)NCC(=O)NCC(=O)O)c2cc(F)ccc2/C1=C/c1ccc(S(C)=O)cc1 (configuration not stated),i,i,i,i,i
